Gal4-VP16 FLuc: counter-screen for ROR gamma inhibitors: Gal4-VP16 reporter; Drosophila S2 Gal4-VP16 UAS-luciferase, luminescence, 20 h; 310,000 tested, 3.5% active; Potency, µM (highest dose often 53.6 µM), inactives show at the top dose activity, negative = inhibition, actives largely listed as inhibitors; AID 2546;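 also: Gal4-VP16 expression switched on by copper sulfate through the metallothionein promoter; nearly all actives have a fitted effect of over 50% in size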
DT40 TDP1 CPT: growth inhibition of DT40 Tdp1-/-;hTDP1 cells with camptothecin (screen for TDP1 inhibitors) | chicken DT40 Tdp1-/-;hTDP1 cells + 20 nM CPT, ATP luminescence, 48 h | Potency, µM (series often up to 46.2 µM), inactives show at the top dose activity change, negative = growth inhibition, hits mostly inhibitors | 420,000 tested, 12% active | AID 686979; also: nearly all actives have a fitted effect of over 55% in size
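Chicken DT40 Tdp1-/- cells complemented with human TDP1, 400 cells/well, exposed to compounds plus 20 nM camptothecin for at least 48 h at 37 C; viability read as ATP content by CellTiter-Glo luminescence.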
RORg inh: inhibitors of mouse ROR gamma transcriptional activity. 310,000 tested, 5.4% active. P51450. Potency, µM (top dose mostly 53.6 µM), without a hit: at the highest dose activity change, negative = inhibition, most hits filed as inhibitors. Drosophila S2 Gal4-RORgamma UAS-luciferase reporter, 20 h; also: nearly all actives have a fitted effect of over 60% in size
Target sequence (P51450 whole entry, looked up, the tested form may be a part): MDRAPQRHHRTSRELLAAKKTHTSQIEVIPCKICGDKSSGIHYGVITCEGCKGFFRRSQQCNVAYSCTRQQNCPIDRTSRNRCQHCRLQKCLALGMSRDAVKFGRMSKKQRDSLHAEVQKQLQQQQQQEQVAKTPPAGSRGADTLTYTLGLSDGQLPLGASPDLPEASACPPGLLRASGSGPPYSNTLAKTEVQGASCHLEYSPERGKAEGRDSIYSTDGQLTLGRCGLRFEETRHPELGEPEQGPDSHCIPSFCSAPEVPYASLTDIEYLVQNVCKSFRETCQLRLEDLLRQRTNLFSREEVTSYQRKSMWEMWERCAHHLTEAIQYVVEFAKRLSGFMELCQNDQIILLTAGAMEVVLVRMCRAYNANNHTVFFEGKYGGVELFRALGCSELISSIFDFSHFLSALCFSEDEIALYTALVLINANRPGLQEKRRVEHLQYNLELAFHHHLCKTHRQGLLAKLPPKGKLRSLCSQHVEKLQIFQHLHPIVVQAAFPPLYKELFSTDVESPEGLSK
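Using a luciferase readout, inhibitors were identified by reduced reporter activity in Drosophila cells coexpressing a copper-inducible Gal4–ROR gamma fusion and UAS-driven Photinus luciferase, incubated 20 hr after 700 uM copper sulfate.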
TDP1 inh: TDP1 (human) enzyme inhibition; Q9NUW8; recombinant TDP1, AlphaScreen DNA substrate cleavage; Potency, µM (top dose mostly 130 µM), for the others: top-dose activity change, negative = inhibition, usual class: inhibitors; 350,000 tested, 0.28% active; also: nearly all actives have a fitted effect of over 40% in size
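Here, a 5' biotin and 3' phosphotyrosine-FITC DNA oligonucleotide reports Tdp1 activity: intact substrate bridges AlphaScreen beads, while cleavage leaves a 3' phosphate and drops signal. All incubations at room temperature.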
TDP1 cell noCPT: qHTS for Inhibitors of human tyrosyl-DNA phosphodiesterase 1 (TDP1): qHTS in cells in absence of CPT | DT40 Tdp1-/- hTDP1 cells, no CPT, ATP luminescence, 48 h | Potency, µM (top dose mostly 46.2 µM), inactives show at the highest dose activity change, negative = growth inhibition, most hits filed as inhibitors | 420,000 tested, 15% active | AID 686978, 2013; also: nearly all actives have a fitted effect of over 55% in size
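A cellular qHTS used chicken DT40 cells lacking endogenous Tdp1 but carrying stably transfected human TDP1. Compounds were applied without camptothecin, and cell growth kinetics were judged by ATP-dependent luminescence after ≥48 hr.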
* marks the source's active call; other numbers are inactive results; ? = inconclusive; / = no result shown; ! = not confirmed by another sample; [ ] = another dose, or the depositor's remark. Sampled rows, rich in hits. Any-hit rate of the full collection: about 19%. Calls follow the shape of the dose curve; as a rule, active = well fitted curve in the direction sought with a large enough effect; inconclusive = small, poorly fitted or top-dose-only effect, or another doubt; inactive = no such curve, though single readings can be large; an effect the other way counts as inactive or inconclusive. % is scaled to controls: 0 for no effect and ±100 for the full control effect; potency is read from the fitted curve at half-maximal effect.

SMILES | Gal4-VP16 FLuc | DT40 TDP1 CPT | RORg inh | TDP1 inh | TDP1 cell noCPT
O=C(COc1ccc(S(=O)(=O)Nc2ccc(Cl)cc2)cc1)N1CCOCC1 | -1% | ? | ? | 2% | ?
CC(C)=CCc1c2c(c3occ(-c4ccc(O)c(O)c4)c(=O)c3c1O)C=CC(C)(C)O2 | ? | 1.3µM* | ? | 9%[56.1 µM] | 1.5µM*
COc1ccc(-c2c(C)n([O-])c3c([n+]2=O)CCCC3)cc1OC | 1% | / | -11% | 5% | /
CCN1C(=O)c2ccccc2Sc2ccc(NC(=O)c3ccc(Cl)cc3)cc21 | / | 0% | / | 2% | -9%
CCOC(=O)c1c(C)[nH]c(CCC(=O)NCc2ccc(CC)cc2)c1C | / | ? | / | 3% | 18µM*
COc1ccc(-n2c(SCC(=O)Nc3nccs3)nc3c(c2=O)SC(C)C3)cc1 (stereo not given) | -15% | ? | 24% | 5% | ?
C/C(=N\NC(=O)c1ccncc1)C12CC3CC(CC(C3)C1)C2 | -8% | -17% | 2% | 5% | ?
Cc1ccccc1-n1c(=S)[nH]c2nc3c(cc2c1=O)COC(C)(C)C3 | 11µM* | -14% | 5µM* | 7% | 11%
CC(NC(=O)Cc1cccs1)c1ccc2c(c1)OCO2 (stereo not given) | 2% | 4% | 14% | 0% | -17%
Cc1ccc(S(=O)(=O)NCc2ccc(C(=O)N3CCN(c4ccccc4)CC3)cc2)cc1 | -2% | ? | 18% | 7% | ?
O=C(c1ccccc1)c1ccc(OCC(O)CNC2CCCc3ccccc32)cc1 (stereo not given) | -10% | 16µM* | -1% | -3% | ?
O=S(=O)(c1cccc2ccccc12)N1CCN(c2ccc(Cl)c(Cl)c2)CC1 | / | / | / | -6% | /
Fc1ccccc1N=C1NN=C(c2ccccc2)CS1 | -17% | ? | ? | 2% | ?
CSc1ccccc1C(=O)Nc1cccc([N+](=O)[O-])c1C | -9% | -10% | -14% | 0% | -3%
CCC(C)NC(=O)c1ccc2c(c1)N(Cc1ccccc1)C(=O)c1ccccc1S2 (stereo not given) | / | -15% | / | 5% | -25%
CN(CC(=O)Nc1ccc(F)cc1Cl)Cc1cccs1 | 24% | -1% | -44% | 2% | 0%
CCOC(=O)c1c(NC(=O)COc2ncnc3ccccc23)sc(C(C)=O)c1C | ? | 13µM* | ? | 1% | 13µM*
O=C(NCCCNc1ccc(C(F)(F)F)cc1[N+](=O)[O-])c1cc(F)c(F)cc1Cl | -23% | ? | ? | 4% | 18µM*
C=CCn1c(CC(C)(C)C)nc2ccccc21 | -6% | 0% | 11µM* | 0% | 3%
CCN1CCc2c(sc(-n3cccc3)c2C(CCC(C)C)NC(=O)NCCC(=O)OC)C1 (stereo not given) | / | ? | / | 2% | 26µM*
CCS(=O)(=O)c1ccc2oc(SCC(=O)NC34CC5CC(CC(C5)C3)C4)nc2c1 | -8% | ? | 20% | 1% | 13µM*
CCCCn1nnnc1C(c1cccs1)N1CCN(C/C=C/c2ccccc2)CC1 (stereo not given) | / | 21µM* | / | / | 23µM*
CCCc1c(C(=O)N/N=C(\C)CCc2ccccc2)nnn1-c1nonc1N | -10% | -8% | ? | 4% | 11%
COc1ccc(CNC(=O)c2ccc(CS(=O)(=O)c3ccc(OC)cc3)o2)cc1 | / | ? | / | 6% | ?
COc1ccc2c(c1)c1c(c(=O)n(-c3cccc(C)c3)c(=O)n1CC(=O)NCc1ccc(C)cc1)n2C | / | ? | / | 3% | ?
SMILES | Gal4-VP16 FLuc | DT40 TDP1 CPT | RORg inh | TDP1 inh | TDP1 cell noCPT
Cc1ccc2nc(-c3ccsc3)c(NC3CCCC3)n2c1 | -26% | 10µM* | ? | -2% | 13µM*
COc1ccc(CNCc2cc(C)c(OC)cc2C)c(OC)c1 | 0% | 15µM* | -13% | / | 12µM*
COc1ccc(CC2(CO)CCN(S(=O)(=O)c3sccc3C)CC2)cc1 | -8% | 26µM* | ? | 4% | ?
Cc1ccc(-c2nc3c(c(SCC(=O)N(C)c4ccccc4)n2)Cc2c(CO)cnc(C)c2O3)cc1 | / | ? | / | 8% | ?
N#CC(=C1C=C(Br)C(=NO)C=C1Cl)c1ccc(Cl)cc1 | / | 4.6µM* | / | / | 2.6µM*
COc1ccc(NS(=O)(=O)c2ccc(NC(=S)NC(=O)c3ccc(F)cc3)cc2)nn1 | -29% | 15% | 1% | 4% | -5%
COC(=O)Cc1c(C)nc2nc(-c3ccc(Cl)cc3)[nH]n2c1=O | -19% | -6% | -27% | 2% | -11%
O=[N+]([O-])c1cc(S(=O)(=O)N2CCCCCC2)ccc1F | 4.5µM* | 7.3µM* | 5.6µM* | 3% | 10µM*
Cc1oc(-c2ccoc2)nc1CN(CC1CCC(=O)N1)C(C)C (stereo not given) | -5% | 9% | -11% | 7% | -5%
O=C(CN1CCN(S(=O)(=O)c2ccc(Cl)cc2)CC1)Nc1ccc2c(c1)OCCO2 | -2% | ? | 17% | 4% | 15µM*
O=S(=O)(c1cccc(Cl)c1)N1CCSc2ccccc21 | / | -12% | / | -9% | -4%
O=C(O)c1ccccc1-c1ccc(/C=c2\sc3nc4cc(Br)cnc4n3c2=O)o1 | -2% | 16µM* | -13% | 7.9µM* | 18µM*
CCOc1cc(CNc2ccc(OC)cc2)cc(Br)c1OCC(=O)NC(C)(C)C | -1% | ? | 10% | 8% | ?
O=S(=O)(c1ccccc1)N1CCN(C(=S)Nc2ccccc2)CC1 | -5% | 10% | -15% | 6% | -4%
CCN(CC)c1ccc(N=Cc2c(C)[nH]c3ccccc23)cc1 | ? | 6.5µM* | -23% | 10% | 9.2µM*
CCC(=O)NC(c1cc(Cl)c2cccnc2c1O)c1cccn1C (stereo not given) | / | / | / | 2% | /
COc1ccc(-c2cn[nH]c2-c2ccc(OCc3ccccc3)cc2O)cc1 | ? | ? | 6.3µM* | / | ?
CCN(CC)CCCN(C(=O)c1ccccc1C)c1nc(-c2ccc(OC)cc2)cs1 | 1% | ? | -9% | / | 23µM*
Cc1ccc(NC(=O)C2CC(=O)N(Cc3ccccc3)C2)cc1S(=O)(=O)N1CCCCCC1 (stereo not given) | -5% | 29µM* | ? | 3% | ?
CCCCC1Cc2[nH][nH]c(=O)c2C(c2ccc(Cl)cc2)O1 (stereo not given) | / | -10% | / | / | -27%
CC(=O)Nc1cccc(NC(=O)CSc2nc(=O)n(Cc3ccccn3)c3c2CCC3)c1 | / | 7% | / | 1% | -25%

Bioassay records from PubChem BioAssay.
